The record followed here is article PMC5700166.

Common to all, as to assay: protein-binding microarray (PBM); PBM: ~300 nM protein, 6 mM HEPES pH 7.8, 80 mM KCl, 0.5 mM EDTA, 0.5 mM EGTA, 6% glycerol, 35 ng/ul poly-dIdC, 1% milk, 1 h, room temperature; Ap Aiptasia and Nv Nematostella (sea anemones) / Co Capsaspora / Aq Amphimedon (sponge) / Dm Drosophila / Hu human; RHD is the Rel homology domain; high values mean tight binding
What all share (settings): dsDNA, one strand shown

The target in one experiment is T1, GST-Ap-NF-kB RHD (Exaiptasia pallida (Aiptasia), UniProt A0A913YAJ5 2-422).
T1 sequence: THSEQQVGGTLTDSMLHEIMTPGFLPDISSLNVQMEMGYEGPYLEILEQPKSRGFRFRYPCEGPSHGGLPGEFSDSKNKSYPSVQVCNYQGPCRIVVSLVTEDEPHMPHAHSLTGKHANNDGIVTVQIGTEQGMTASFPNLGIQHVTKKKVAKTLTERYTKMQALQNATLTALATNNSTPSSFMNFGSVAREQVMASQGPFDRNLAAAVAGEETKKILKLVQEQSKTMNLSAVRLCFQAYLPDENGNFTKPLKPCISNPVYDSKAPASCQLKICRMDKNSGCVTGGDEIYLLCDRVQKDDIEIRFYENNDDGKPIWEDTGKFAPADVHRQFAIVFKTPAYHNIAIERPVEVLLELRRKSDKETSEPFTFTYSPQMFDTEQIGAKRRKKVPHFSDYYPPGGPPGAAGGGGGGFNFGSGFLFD

In experiment [1] the target is T2, GST-Nv-NF-kB (Cys allele) (Nematostella vectensis, UniProt E5G601 2-411).
T2 sequence: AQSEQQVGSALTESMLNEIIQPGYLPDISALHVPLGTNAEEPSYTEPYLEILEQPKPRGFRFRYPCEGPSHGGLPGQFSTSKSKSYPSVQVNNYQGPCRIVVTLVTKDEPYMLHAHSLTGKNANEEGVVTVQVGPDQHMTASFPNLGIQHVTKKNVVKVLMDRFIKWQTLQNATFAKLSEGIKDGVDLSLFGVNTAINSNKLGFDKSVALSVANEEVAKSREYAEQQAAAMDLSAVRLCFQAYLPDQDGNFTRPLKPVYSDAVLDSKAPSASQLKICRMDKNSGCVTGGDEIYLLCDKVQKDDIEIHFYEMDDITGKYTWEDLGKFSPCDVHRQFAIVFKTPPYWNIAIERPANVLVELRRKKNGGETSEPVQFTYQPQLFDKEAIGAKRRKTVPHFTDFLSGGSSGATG

Experiment [2] has as its target T3, GST-Nv-NF-kB (Ser allele) (Nematostella vectensis, UniProt A7UNT2 2-411).
T3 sequence: T2 sequence with Q21R, C66S, S207N, E215Q, V217A, E225K, A268E, D399E

Another experiment concerns the target T4, GST-Co-NF-kB (Capsaspora owczarzaki, UniProt F1ARL5 200-546).
T4 sequence: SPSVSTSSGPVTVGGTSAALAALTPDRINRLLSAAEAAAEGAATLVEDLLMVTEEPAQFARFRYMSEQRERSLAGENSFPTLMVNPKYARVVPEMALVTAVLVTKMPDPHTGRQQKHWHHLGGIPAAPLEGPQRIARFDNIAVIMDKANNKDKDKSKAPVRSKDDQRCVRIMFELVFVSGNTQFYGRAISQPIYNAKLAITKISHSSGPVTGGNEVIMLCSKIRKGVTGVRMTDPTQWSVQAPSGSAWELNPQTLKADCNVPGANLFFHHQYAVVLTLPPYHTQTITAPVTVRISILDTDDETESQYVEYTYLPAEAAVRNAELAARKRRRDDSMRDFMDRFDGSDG

For another experiment, the target named is T5, GST-Dm-Relish (Drosophila melanogaster, UniProt Q94527 99-473).
T5 sequence: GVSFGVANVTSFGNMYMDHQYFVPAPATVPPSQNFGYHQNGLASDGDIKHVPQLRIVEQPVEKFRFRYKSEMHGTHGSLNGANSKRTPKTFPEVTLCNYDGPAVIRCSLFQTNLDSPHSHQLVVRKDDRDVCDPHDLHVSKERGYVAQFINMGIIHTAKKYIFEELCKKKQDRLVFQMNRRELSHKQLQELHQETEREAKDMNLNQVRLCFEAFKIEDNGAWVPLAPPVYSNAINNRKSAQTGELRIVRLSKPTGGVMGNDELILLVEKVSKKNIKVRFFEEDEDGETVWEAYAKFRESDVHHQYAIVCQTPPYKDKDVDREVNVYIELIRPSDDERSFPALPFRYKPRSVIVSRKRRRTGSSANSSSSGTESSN

A further experiment deals with T6, GST-Aq-NF-kB (Amphimedon queenslandica, UniProt A9Y5G7 2-389).
T6 sequence: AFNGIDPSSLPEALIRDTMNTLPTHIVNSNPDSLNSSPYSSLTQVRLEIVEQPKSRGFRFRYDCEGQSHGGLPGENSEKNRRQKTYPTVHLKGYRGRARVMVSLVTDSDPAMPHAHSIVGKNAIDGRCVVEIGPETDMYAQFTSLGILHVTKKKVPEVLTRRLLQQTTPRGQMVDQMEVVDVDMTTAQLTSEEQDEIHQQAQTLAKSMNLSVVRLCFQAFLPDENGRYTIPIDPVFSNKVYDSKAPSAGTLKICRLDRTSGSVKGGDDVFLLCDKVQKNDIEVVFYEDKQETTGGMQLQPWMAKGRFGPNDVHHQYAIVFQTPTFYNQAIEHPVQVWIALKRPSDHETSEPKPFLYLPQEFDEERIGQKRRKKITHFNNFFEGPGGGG

A further experiment concerns the target GST-Hu-p50 (Homo sapiens, UniProt P19838 7-356).

Positions count from the first letter of the chain named.

Sequence of GST-Hu-p50 (P19838 7-356): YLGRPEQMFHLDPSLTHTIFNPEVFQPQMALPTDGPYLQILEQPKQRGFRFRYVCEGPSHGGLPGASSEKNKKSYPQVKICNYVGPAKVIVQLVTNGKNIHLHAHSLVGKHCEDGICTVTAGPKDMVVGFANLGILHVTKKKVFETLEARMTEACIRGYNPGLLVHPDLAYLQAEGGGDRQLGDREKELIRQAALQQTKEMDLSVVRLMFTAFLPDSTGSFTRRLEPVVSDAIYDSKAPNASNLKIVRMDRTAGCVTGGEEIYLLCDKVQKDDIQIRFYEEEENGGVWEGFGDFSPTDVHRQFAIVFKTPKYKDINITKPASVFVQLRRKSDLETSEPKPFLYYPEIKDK

Take “CCGATTAACATCAGAAATTCCCCTGATGTTAATCGGGTCTTGATTCGCTTGACGCTGCTG”: the binding signal is 9.89 z-score in the experiment with GST-Ap-NF-kB RHD; 12.3 z-score in experiment [1]; 13.2 z-score in experiment [2]; 8.74 z-score in the experiment with GST-Co-NF-kB; 8.87 z-score with GST-Dm-Relish; 8.89 z-score in the experiment with GST-Aq-NF-kB. In the experiment with GST-Hu-p50, the binding signal came to 7.96 z-score.

Consider “CCGATTAACATCAAATTTTCCCGTGATGTTAATCGGGTCTTGATTCGCTTGACGCTGCTG”, for which the binding signal stood at 4.26 z-score with GST-Ap-NF-kB RHD; 6.26 z-score in experiment [1]; 7.05 z-score in experiment [2]; 6.38 z-score with GST-Co-NF-kB; 3.36 z-score with GST-Dm-Relish; 5.86 z-score with GST-Aq-NF-kB. Also, the binding signal in the experiment with GST-Hu-p50 was found to be 4.58 z-score.

Regarding “CCGATTAACATCAAGGGGAAAATTGATGTTAATCGGGTCTTGATTCGCTTGACGCTGCTG”, the binding signal worked out at 7.28 z-score in the experiment with GST-Ap-NF-kB RHD; 8.8 z-score in experiment [1]; 11.5 z-score in experiment [2]; 8.77 z-score in the experiment with GST-Co-NF-kB; 4.19 z-score in the experiment with GST-Dm-Relish; 7.23 z-score with GST-Aq-NF-kB. The sequence also yielded a binding signal in the experiment with GST-Hu-p50 of 6.72 z-score.

Take “CCGATTAACATCAATATTCCCCCTGATGTTAATCGGGTCTTGATTCGCTTGACGCTGCTG”: the binding signal was 8.39 z-score with GST-Ap-NF-kB RHD; 9.05 z-score in experiment [1]; 10 z-score in experiment [2]; 10.4 z-score with GST-Co-NF-kB; 6.05 z-score with GST-Dm-Relish; 7.05 z-score in the experiment with GST-Aq-NF-kB. In the experiment with GST-Hu-p50, this sequence registered a binding signal of 7.24 z-score.

Consider “CCGATTAACATCAAAGACCCCCCTGATGTTAATCGGGTCTTGATTCGCTTGACGCTGCTG”, for which the binding signal with GST-Ap-NF-kB RHD is 6.11 z-score; in experiment [1] it was 4.15 z-score; in experiment [2], 4.24 z-score; in the experiment with GST-Co-NF-kB, 3.36 z-score; in the experiment with GST-Dm-Relish, 7.07 z-score; with GST-Aq-NF-kB it was 5.33 z-score. For the same sequence, the binding signal with GST-Hu-p50 came to 4.3 z-score.

Turning to “CCGATTAACATCAAAATCCCAGTTGATGTTAATCGGGTCTTGATTCGCTTGACGCTGCTG”, the binding signal in the experiment with GST-Ap-NF-kB RHD was found to be 1.67 z-score; in experiment [1], 1.47 z-score; in experiment [2], 1.74 z-score; in the experiment with GST-Co-NF-kB it was 1.27 z-score; with GST-Dm-Relish, 5.96 z-score; in the experiment with GST-Aq-NF-kB, 1.75 z-score. Moreover, the binding signal with GST-Hu-p50 was 1.82 z-score.

For “CCGATTAACATCAAAAATCCCAGTGATGTTAATCGGGTCTTGATTCGCTTGACGCTGCTG”, the binding signal came out at 3.43 z-score with GST-Ap-NF-kB RHD; 3.35 z-score in experiment [1]; 2.65 z-score in experiment [2]; 2.44 z-score in the experiment with GST-Co-NF-kB; 7.35 z-score with GST-Dm-Relish; 3.8 z-score with GST-Aq-NF-kB. The binding signal with GST-Hu-p50 came out at 3.5 z-score.

Turning to “CCGATTAACATCAAATTTCCCTATGATGTTAATCGGGTCTTGATTCGCTTGACGCTGCTG”, the binding signal with GST-Ap-NF-kB RHD is 4.13 z-score; in experiment [1] it was 6.5 z-score; in experiment [2], 6.37 z-score; with GST-Co-NF-kB, 3.02 z-score; with GST-Dm-Relish it was 2.55 z-score; with GST-Aq-NF-kB, 6.3 z-score. Moreover, the binding signal in the experiment with GST-Hu-p50 was 5.04 z-score.

With “CCGATTAACATCAAATTTCCCCGTGATGTTAATCGGGTCTTGATTCGCTTGACGCTGCTG”, the binding signal was determined as 8.33 z-score with GST-Ap-NF-kB RHD; 9.6 z-score in experiment [1]; 11.4 z-score in experiment [2]; 9.87 z-score in the experiment with GST-Co-NF-kB; 7.13 z-score with GST-Dm-Relish; 7.38 z-score in the experiment with GST-Aq-NF-kB. This sequence registered a binding signal in the experiment with GST-Hu-p50 of 6.52 z-score.

With “CCGATTAACATCAAAAACCCCCGTGATGTTAATCGGGTCTTGATTCGCTTGACGCTGCTG”, the binding signal was 9.67 z-score in the experiment with GST-Ap-NF-kB RHD; 8.8 z-score in experiment [1]; 8.78 z-score in experiment [2]; 4.41 z-score with GST-Co-NF-kB; 10.8 z-score with GST-Dm-Relish; 8.35 z-score in the experiment with GST-Aq-NF-kB. Moreover, the binding signal with GST-Hu-p50 amounted to 7.43 z-score.

As to “CCGATTAACATCAGGGGATTTACTGATGTTAATCGGGTCTTGATTCGCTTGACGCTGCTG”, the binding signal worked out at 8.92 z-score in the experiment with GST-Ap-NF-kB RHD; 9.25 z-score in experiment [1]; 10.4 z-score in experiment [2]; 3.45 z-score with GST-Co-NF-kB; 10.5 z-score with GST-Dm-Relish; 7.83 z-score with GST-Aq-NF-kB. Besides, the binding signal with GST-Hu-p50 came to 7.61 z-score.

In the case of “CCGATTAACATCAAGGGGGAGAATGATGTTAATCGGGTCTTGATTCGCTTGACGCTGCTG”, the binding signal turned out to be 5.78 z-score with GST-Ap-NF-kB RHD; 6.63 z-score in experiment [1]; 7.33 z-score in experiment [2]; 7.92 z-score with GST-Co-NF-kB; 2.2 z-score in the experiment with GST-Dm-Relish; 4.93 z-score with GST-Aq-NF-kB. Further, the binding signal in the experiment with GST-Hu-p50 was found to be 6.83 z-score.

Turning to “CCGATTAACATCACTTTTCCCCCTGATGTTAATCGGGTCTTGATTCGCTTGACGCTGCTG”, the binding signal is 6.53 z-score in the experiment with GST-Ap-NF-kB RHD; 7.4 z-score in experiment [1]; 8.95 z-score in experiment [2]; 10.8 z-score in the experiment with GST-Co-NF-kB; 3.73 z-score with GST-Dm-Relish; 5.27 z-score with GST-Aq-NF-kB. Further, in the experiment with GST-Hu-p50, the binding signal was 6.51 z-score.
